# GPR151 ag = activators of human GPR151, primary screen, cell-based, PathHunter beta-arrestin, luminescence | G-protein coupled receptor 151 (Homo sapiens), Q8TDV0 | PathHunter beta-arrestin GPR151 cells | activation, % at 11.2 µM | actives 1% (n = 650,000); in the data active means activation above about 4.9%;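 further: 0% = median of compound wells and 100% = cells with positive control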
# Target sequence (Q8TDV0 whole entry, looked up): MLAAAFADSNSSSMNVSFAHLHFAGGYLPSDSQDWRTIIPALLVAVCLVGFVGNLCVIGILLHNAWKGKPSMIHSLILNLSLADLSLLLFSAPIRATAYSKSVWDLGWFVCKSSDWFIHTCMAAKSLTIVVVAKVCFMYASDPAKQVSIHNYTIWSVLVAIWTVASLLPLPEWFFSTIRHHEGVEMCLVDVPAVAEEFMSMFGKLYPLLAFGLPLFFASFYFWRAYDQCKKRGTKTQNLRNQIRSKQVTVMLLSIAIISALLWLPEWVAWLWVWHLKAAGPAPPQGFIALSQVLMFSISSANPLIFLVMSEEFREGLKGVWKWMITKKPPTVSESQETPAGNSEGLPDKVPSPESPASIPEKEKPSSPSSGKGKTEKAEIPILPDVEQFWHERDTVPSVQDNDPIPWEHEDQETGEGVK
# MITF inh = MITF inhibitors, primary screen, biochemical, AlphaScreen, human; AlphaScreen MITF homodimerization, bead proximity signal; inhibition, % at 2.6 µM; actives 0.91% (n = 650,000); in the data active means inhibition above about 50%;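 further: 0% = vehicle wells with protein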
# FBW7 act = FBW7 E3 ligase activators, primary screen, biochemical, AlphaScreen, human. F-box/WD repeat-containing protein 7 (Homo sapiens), Q969H0. AlphaScreen FBW7–phospho-cyclin E peptide binding, activator screen. normalized activity (activation), % at 26.1 µM. actives 0.13% (n = 650,000). AID 1259310, 2017; in the data active means normalized activity above about 1.9%;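 further: purified mutant Fbw7 with reduced substrate affinity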
# TEAD-YAP inh = TEAD-YAP interaction inhibition, primary screen, TEAD-YAP interaction inhibitor project, luminescence, HEK-TIYL cells. TEAD-Gal4/YAP UAS-luciferase luminescence. inhibition, % at 9.12 µM. actives 1.4% (n = 640,000). AID 1259422, 2018; in the data active means inhibition above about 32%;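 further: 0% = median of test compound wells and 100% = reference inhibitor wells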
# MITF inh conf = MITF inhibitors, retest of hits, confirmation, biochemical, AlphaScreen, triplicate; shares compounds with MITF inh; AlphaScreen MITF homodimerization, biotin/His-MITF beads; inhibition, % at 2.6 µM; actives 16% (n = 4,700); AID 1259372, 2018;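 active means inhibition above a cutoff derived from the DMSO control wells, cut at about 28% in these data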;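 further: 0% = MITF dimer wells with DMSO only; inhibitors lower the bead chemiluminescence by keeping MITF from dimerizing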
# AS interf DR = AlphaScreen optical interference compounds, dose response, counter-screen, biochemical, HTS. shares compounds with MITF inh. AlphaScreen optical interference counterscreen, cell-free. IC50, µM. actives 6% (n = 480); call rule not given here
# AlphaScreen intf2 = AlphaScreen optical interference compounds, counter-screen for MITF inhibitor project, biochemical, triplicate; LysRS AlphaScreen counterscreen, signal interference; inhibition, % at 2.6 µM; shares compounds with MITF inh; actives 7.6% (n = 4,700);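 active means inhibition above a cutoff derived from the DMSO control wells, cut at about 30% in these data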
# * = called active by the depositor; / = not tested or not shown. Shown are actives, neighbours in structure and some others; about 3.5% of the full set was active somewhere.
SMILES,GPR151 ag,MITF inh,FBW7 act,TEAD-YAP inh,MITF inh conf,AlphaScreen intf2,others
CC1CCN(CC(=O)Nc2ccccc2N2CCOCC2)CC1,-1,69*,0,5,1,17,
Cc1ccc(S(=O)(=O)NC[C@@H]2CC3C=CC2C3)cc1 (some centres not stated),-1,10,0,1,/,/,
CC1CC(C)CN(S(=O)(=O)c2ccc(C(=O)Nc3sc4c(c3C(N)=O)CCCCC4)cc2)C1 (configuration not stated),-1,71*,0,5,-5,-4,
COc1ccc(CN2CCN(C(=O)c3ccccc3OC)CC2)cc1OCc1ccccc1,-2,41,0,2,/,/,
O=C(CNC(=S)N(Cc1cccs1)C1CCCC1)NCc1ccc(Cl)cc1,-1,-3,0,-13,/,/,
CC(=O)c1ccc(N2CCN(C(=S)NCC3CCCO3)CC2)cc1 (configuration not stated),1,6,0,-2,/,/,
CC(C)(C)NC(=O)CN(c1ccccc1)S(=O)(=O)c1ccccc1[N+](=O)[O-],0,0,0,-10,/,/,
COc1cc(OC)c(OC)cc1CN1CCN(Cc2cccc(C)c2)CC1,1,83*,0,0,-2,16,
COc1ccc(C(=O)NC(c2ccccc2Cl)c2cc(Cl)c3cccnc3c2O)cc1 (configuration not stated),0,11,0,8,/,/,
COc1ccc(OC)c(CN2CCN(Cc3ccc(OC)cc3OC)CC2)c1,0,30,-1,-3,/,/,
O=[N+]([O-])c1ccc(O)c(CSC2=NCCCN2)c1,2,1,0,3,/,/,
O=C1OC(c2ccccc2Cl)=N/C1=C\c1ccccc1OCc1ccc(Cl)cc1,0,10,0,-6,/,/,
C=CCCC(=O)NCc1cc(NS(=O)(=O)c2ccccc2Cl)cc(C(=O)OC)c1,0,1,1,3,/,/,
COc1ccc(CCNCC(=O)Nc2ccccc2N2CCCCC2)cc1,0,61*,0,-4,9,16,
COc1cc(CN2CCN(Cc3ccccc3C)CC2)cc(OC)c1,-1,80*,0,-3,2,10,
O=C(Nc1ccccc1-c1ccccc1)C1CCCN1C(=O)Nc1ccccc1 (configuration not stated),1,79*,0,7,12,16,
O=c1[nH]c2ccccc2n1CN1CCc2ccccc2C1,1,51*,0,-1,11,13,
O=C(c1ccc(F)cc1)N1CCN(Cc2ccccc2C(F)(F)F)CC1,0,65*,0,-1,-4,-4,
O=C(COC(=O)c1cc(Cl)ccc1O)c1ccc(-c2ccccc2)cc1,0,5,0,-3,/,/,
CC(C)c1cccc(C(C)C)c1NC(=O)CNCCO,0,53*,0,-1,4,4,
CCN1CCN(CCOc2ccc(C#N)cc2)CC1,0,54*,0,9,6,8,
Fc1cccc(CN2CCN(Cc3ccccn3)CC2)c1,0,71*,0,-6,11,25,
Cc1cc(C(=O)N=c2sc3cc4c(cc3n2C)OCCO4)no1,0,76*,0,-23,2,-6,
CC(C)=NNC(=O)/C(=C/C=C/c1ccccc1)NC(=O)c1ccccc1,0,11,0,-1,/,/,
CCOC(=O)C1=C(C)N=c2s/c(=C\c3ccc(OC)c(OC)c3)c(=O)n2C1c1ccc(OC(C)C)cc1 (configuration not stated),0,0,0,3,/,/,
SMILES,GPR151 ag,MITF inh,FBW7 act,TEAD-YAP inh,MITF inh conf,AlphaScreen intf2,others
COc1ccc(Nc2nnc(SCC(=O)Nc3ccccc3C#N)s2)cc1,1,10,1,-26,/,/,
COc1ccc(OC)c(CN2CCN(Cc3cccc(C)c3)CC2)c1,0,70*,0,2,0,0,
CS(=O)(=O)Nc1nccnc1-c1ccc(COc2ccccc2)cc1,1,3,0,1,/,/,
c1ccc(CCCN2CCN(C3C4CC5CC(C4)CC3C5)CC2)cc1 (configuration not stated),-1,70*,0,4,2,7,
C=CCN1C(=O)/C(=C\c2ccc(C(=O)O)cc2)S/C1=N/c1nnc(CC)s1,1,6,0,1,/,/,
CCN1CCN(CCCOc2ccc(C)cc2Br)CC1,-1,63*,0,0,14,11,
O=[N+]([O-])c1ccc(S(=O)(=O)N2CCN(Cc3ccccc3Cl)CC2)cc1,2,62*,0,-3,15,15,
CN(C(=O)Cc1ccc(NC2=NC3CS(=O)(=O)CC3S2)cc1)C1CCCCC1 (configuration not stated),4,58*,-1,-8,56*,42*,
COc1ccc(CN2CCN(Cc3cccc(C)c3)CC2)c(OC)c1OC,1,33,0,2,/,/,
O=C(OCC(=O)N1CCc2ccccc2C1)c1cc(=O)c2ccccc2o1,2,14,0,4,/,/,
COc1ccc(S(=O)(=O)N(CC(=O)NC2CCCC2)C2CCCCC2)cc1Cl,4,0,0,8,/,/,
CCOC(=O)c1oc2ccccc2c1NC(=O)C1CCCN1S(=O)(=O)c1ccc(C)cc1 (configuration not stated),0,-5,0,-1,/,/,
CCc1ccc(CN2CCN(Cc3cc(OC)c(OC)c(OC)c3)CC2)cc1,0,58*,0,2,-3,1,
Cc1cc(NC(=O)Cn2cccc2)ccc1Br,-1,14,0,30,/,/,
O=C(c1cccc(F)c1)N1CCN(Cc2ccccc2C(F)(F)F)CC1,0,53*,0,-1,-16,-2,
COc1ccc(CNC(C)c2ccc(-n3ccnc3)cc2)cc1F (configuration not stated),1,66*,0,0,14,19,
CN(C)CCCN(CCCN(C)C)Cc1cccc(C(F)(F)F)c1,2,57*,0,6,-6,-4,
COC(=O)CC[C@H]1CN(Cc2ccccn2)CC[C@H]1N1CCOCC1,0,1,0,-1,/,/,
Cc1ccc(OCCOCCN2CCN(C)CC2)c([N+](=O)[O-])c1,0,87*,0,-7,18,26,
CC1CC(C)CN(c2ccc([N+](=O)[O-])s2)C1 (configuration not stated),-2,13,0,3,/,/,
COc1ccc2c(c1)CC(c1nc3ccc(-c4cn[nH]c4C)cc3s1)CO2 (configuration not stated),2,35,0,-7,/,/,
Clc1cccc(-c2nnc(CN3CCc4ccccc4C3)o2)c1,0,-10,0,0,/,/,
O=[N+]([O-])c1ccc(CN2CCN(Cc3ccc4c(c3)OCO4)CC2)s1,1,56*,0,4,7,4,

# Screening data as filed in PubChem BioAssay.
